# High-throughput results (PubChem BioAssay)
# USP10 block: inhibitors of human USP10 deubiquitinase | 47,000 compounds, 1.1% hits | AID 1645856, 2021 | inhibition, % at 20 µM | purified USP10, Ub-rhodamine fluorescence, 60 min
# USP17 block: inhibitors of human USP17 deubiquitinase; purified USP17, Ub-rhodamine cleavage fluorescence, 3 h; inhibition, % at 50 µM; 47,000 compounds, 6.5% hits
# USP30 inh: inhibitors of human USP30 deubiquitinase. purified USP30, Ub-rhodamine cleavage fluorescence. inhibition, % at 25 µM. 47,000 compounds, 5.3% hits
# USP28 block: inhibitors of human USP28 deubiquitinase | 47,000 compounds, 3% hits | Ubiquitin carboxyl-terminal hydrolase 28 (Homo sapiens), Q96RU2 | AID 1645857, 2021 | inhibition, % at 25 µM | purified USP28, Ub-rhodamine cleavage fluorescence, 30 min
# USP8 inh: inhibitors of human USP8 deubiquitinase. Ubiquitin carboxyl-terminal hydrolase 8 (Homo sapiens), P40818. purified USP8, Ub-rhodamine cleavage fluorescence, 30 min. inhibition, % at 20 µM. 47,000 compounds, 4.2% hits. AID 1645853, 2021
# Target sequence (P40818 whole entry, looked up): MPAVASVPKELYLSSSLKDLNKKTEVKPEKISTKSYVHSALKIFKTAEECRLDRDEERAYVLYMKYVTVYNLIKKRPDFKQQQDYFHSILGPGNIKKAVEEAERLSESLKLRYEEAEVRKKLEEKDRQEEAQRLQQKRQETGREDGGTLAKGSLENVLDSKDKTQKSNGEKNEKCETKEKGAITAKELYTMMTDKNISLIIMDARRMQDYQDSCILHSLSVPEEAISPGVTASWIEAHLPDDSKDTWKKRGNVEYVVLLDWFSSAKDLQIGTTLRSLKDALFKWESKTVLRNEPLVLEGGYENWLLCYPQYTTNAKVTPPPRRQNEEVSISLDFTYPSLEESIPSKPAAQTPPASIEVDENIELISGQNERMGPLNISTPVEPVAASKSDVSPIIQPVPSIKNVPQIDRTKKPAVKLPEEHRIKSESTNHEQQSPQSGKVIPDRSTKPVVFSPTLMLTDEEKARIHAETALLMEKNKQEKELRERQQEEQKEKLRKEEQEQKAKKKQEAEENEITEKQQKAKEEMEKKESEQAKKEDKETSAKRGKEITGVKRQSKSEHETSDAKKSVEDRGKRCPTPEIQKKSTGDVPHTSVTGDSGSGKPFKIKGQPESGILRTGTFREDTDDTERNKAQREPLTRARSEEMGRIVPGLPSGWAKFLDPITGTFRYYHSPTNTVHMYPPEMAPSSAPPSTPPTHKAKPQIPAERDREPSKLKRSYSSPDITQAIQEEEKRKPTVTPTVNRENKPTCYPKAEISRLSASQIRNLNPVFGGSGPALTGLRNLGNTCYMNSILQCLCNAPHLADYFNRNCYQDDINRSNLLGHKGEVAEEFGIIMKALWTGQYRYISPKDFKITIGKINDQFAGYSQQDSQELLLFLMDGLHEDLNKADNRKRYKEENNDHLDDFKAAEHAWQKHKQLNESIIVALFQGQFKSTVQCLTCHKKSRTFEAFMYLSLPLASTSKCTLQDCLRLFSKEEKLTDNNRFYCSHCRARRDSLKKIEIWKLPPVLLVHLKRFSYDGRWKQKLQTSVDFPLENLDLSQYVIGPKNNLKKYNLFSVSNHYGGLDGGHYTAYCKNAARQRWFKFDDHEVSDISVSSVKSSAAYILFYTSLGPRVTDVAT
# An asterisk follows results filed as active; i = inactive; x = no result shown. The list is not random: actives were taken first. Their share in the collection is about 13%. No stated cut-off is given here; in the data, active means inhibition above about 30%; inactive means the rest.
SMILES,USP10 block,USP17 block,USP30 inh,USP28 block,USP8 inh
N#Cc1ccc(C(=O)Nc2ccc([C@H]3OCC(=O)N[C@@H]3CO)cc2)cc1,2,33*,35*,0,3
COc1c(O)cc2cc(C)oc(=O)c2c1O,3,7,36*,8,7
COc1ccc(N(C)S(=O)(=O)c2ccc(Cl)c(C(=O)Nc3cccc(C(C)=O)c3)c2)cc1,-9,-17,-42,28,0
CN(CC(=O)Nc1cccc(Cl)c1)C(=O)c1ccc2c(c1)nnn2C,-4,-7,-18,24,4
Cc1ccc2c(c1)CCCN2C(=O)c1cn(Cc2ccccc2)nc1-c1cccnc1,-7,-10,-168,-33,53*
CCc1ccc(NC(=O)N2CCC3(CC2)OC(C(=O)N2CCCC2)Cn2ccnc23)cc1 (stereo not drawn),-4,-6,-17,-7,-29
CCN1CCN(c2ncc(C(=O)NCc3ccc4c(c3)OCO4)c(C)n2)CC1,-5,-5,-21,-3,3
Cc1ccc(C(=O)N2CCc3[nH]nc(-c4ccccc4)c3C2)cn1,3,-20,-16,-13,-16
Cc1nc(C(=O)N[C@@H](C)C(=O)NCc2ccc3c(c2)OCO3)cc2c1[nH]c1ccccc12,5,57*,9,-5,-26
O=C(Cc1ccc(F)cc1)N1CCN(C(=O)c2cc(-c3ccccn3)n[nH]2)CC1,2,-18,7,-5,-99
O=C(Nc1cccc(S(=O)(=O)N2CCOCC2)c1)C1Cc2ccccc2CN1C(=O)c1ccco1 (stereo not drawn),-6,x,-169,-18,40*
Cc1cccc2cc3c(nc12)N(C(=O)C1CC1)CC3,-5,35*,-51,3,-1
Cc1nnc2n1-c1cc(F)ccc1C(c1ccc(F)cc1)CC2 (stereo not drawn),-1,5,12,10,13
CCCCNC(=O)c1cc2cn(C3CC3)cc2s1,-4,41*,-128,-21,78*
COc1cc(NC(=O)Cc2ccc3c(c2)OCCO3)c(OC)cc1Cl,21,28,45*,22,49*
Cc1cc(C)c2cc(CN(C(=O)Nc3cccc(Cl)c3)C3CCCC3)c(=O)[nH]c2c1,-1,3,17,7,4
COc1ccc(NC(=O)CCc2c(C)c3c(C)nn(-c4ccccc4)c3n(C)c2=O)c(OC)c1,0,-3,30*,-1,-3
Cc1c(-c2nsc(NC(=O)c3ccc(Cl)cc3)n2)nnn1-c1ccccc1F,43*,39*,86*,64*,86*
Cn1ccc2ccn(CC(=O)NCc3ccc(F)cc3F)c(=O)c21,-3,x,-13,-13,-1
CC(c1ccccc1)n1c(-c2ccc(F)cc2)nc2c(c(=O)c3ccccc3n2C)c1=O (stereo not drawn),-3,60*,27,13,32*
COc1ccccc1NC(=O)NCc1nc(-c2ccc(C(F)(F)F)cc2)no1,4,24,46*,9,2
O=C(c1cn(-c2cccc(F)c2)nn1)N1CCN(c2ccccc2)CC1,-2,-10,-140,-16,1
O=C(Cc1ccc(F)cc1)NCc1cnc(C2CCCCO2)nc1 (stereo not drawn),3,7,7,5,11
CCOC(=O)c1cnn(-c2nc3ccccc3s2)c1N=CN(C)C,4,70*,97*,69*,11
CCCCCCCCCC(CCCCCCCCCC(=O)O)O[C@H]1O[C@@H](COC(C)=O)[C@H](O)[C@@H](O)[C@H]1OC(=O)CC(=O)O (stereo partly drawn),68*,42*,53*,41*,11
SMILES,USP10 block,USP17 block,USP30 inh,USP28 block,USP8 inh
CC(Sc1nnc(-c2cccnc2)n1C)C(=O)Nc1cccc2ccccc12 (stereo not drawn),4,-6,13,8,-58
COC(=O)c1cc2c(ccn2C)n1CC(=O)N1CCCC1,-4,-166,i,-250,-19
O=C1CC(C(=O)Nc2cccc(F)c2)n2nc(SCc3ccccc3)nc2N1 (stereo not drawn),9,1,43*,16,-1
Cc1cccc(NC(=O)Cc2nnc(-c3ccc4ncccc4c3)o2)c1,-6,-5,-28,-7,-278
Cc1ccc2c(=O)c3c([nH]c2c1C)CCN(CC(=O)NCc1ccc2c(c1)OCO2)C3,-3,52*,-11,-4,19
CC1CCc2c(sc(NC(=O)c3cc(-c4ccccn4)nc4ccccc34)c2C(N)=O)C1 (stereo not drawn),-3,-6,-16,0,0
O=C(CN1C(=O)c2cccnc2Sc2ccccc21)Nc1ccccc1F,-14,28,-4,-1,1
CC(NC(=O)c1ccccc1)c1nc(-c2ccc(S(=O)(=O)N3CCCCC3)cc2)no1 (stereo not drawn),0,21,0,4,5
Cc1ccc(CNC(=O)CCc2csc(NC(=O)c3ccc(=O)[nH]c3)n2)cc1,-3,-11,33*,23,-43
COc1ccc(NC(=O)CSc2cn[nH]n2)cc1,2,2,1,-2,20
CC(C)CNC(=O)C1CCN(c2ccc(-c3ccc(F)cc3)nn2)CC1,6,3,x,x,5
Cc1ccc(Sc2c(C(F)(F)F)[nH]n(-c3ccccc3)c2=O)cc1,20,33*,28,7,-45
O=C(COc1ccc(Cl)cc1Cl)Nc1ccc2[nH]c(=O)[nH]c2c1,31*,35*,66*,47*,51*
CCOc1ccc(-c2ccc3nnc(SCC(=O)Nc4cccc(C(C)=O)c4)n3n2)cc1,1,61*,48*,43*,26
Cc1ccc(NC(=O)COC(=O)Cn2cnc3ccccc32)cc1F,-3,-14,-25,22,-30
O=C(c1ccccc1)N1CCCC1c1cccc(Cc2ccccc2)n1 (stereo not drawn),2,4,18,8,0
Cc1sc(-c2ccc(Cl)nc2)nc1OC(=O)c1ccc(F)cc1F,6,53*,45*,10,11
COc1c([C@@H](O)CC(C)C)ccc2c1C(=O)OCc1cc(C)cc(O)c1O2,-11,-1,-21,0,-28
Cc1cccc(NC(=O)N2CC(C(=O)NC3CCCC3)C3(CCOCC3)C2)c1C (stereo not drawn),4,15,17,7,18
Nc1c(-c2ccccn2)nsc1C(=O)N1CCN(c2ccc(F)cc2)CC1,9,24,36*,6,14
Cc1ccc(Cn2nnc(C(=O)NCc3ccco3)c2-n2cccc2)cc1,1,20,-31,58*,23
